Bioassay records (PubChem)
The list is not random: actives were taken first. Their share in the collection is about 19%.
Pf growth 48h = inhibits P. falciparum growth in the first generation, 48 h; P. falciparum luciferase growth in erythrocytes, 48 h; Potency, µM (top dose mostly 28.7 µM), for the others: top-dose activity change, negative = inhibition, most hits filed as inhibitors; actives 5.9% (n = 310,000); AID 504832; further: potency means the concentration at half of the fitted maximal effect; on the % scale 0 is the no-effect control and ±100 the full control effect
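A one-generation exposure of luciferase-tagged malaria parasites in RPMI 1640/Albumax erythrocyte culture, 37 C and 5% CO2. Inhibition is inferred from decreased luminescence after adding detection reagent.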
Pf growth 96h = P. falciparum growth inhibition at 96 hour, primary screen for plastid delayed-death inhibitors; P. falciparum luciferase reporter growth, 96 h; actives 6.9% (n = 320,000); Potency, µM (series often up to 28.7 µM), inactives show top-dose activity change, negative = inhibition, usual class: inhibitors; further: potency means the concentration at half of the fitted maximal effect; on the % scale 0 is the no-effect control and ±100 the full control effect
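P. falciparum expressing integrated firefly luciferase grown in erythrocytes (2% hematocrit, 0.05% parasitemia final) with compounds for 96 hours at 37 C, 5% CO2. Growth inhibition read as loss of luminescence after adding luciferase detection reagent.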
CHX counter = counter-screen hit for Shiga toxin inhibitors, cycloheximide. cell reporter, cycloheximide protein synthesis inhibition counterscreen. max response, %. actives 12% (n = 300,000); in the data active means max response mostly above about 13%, no sharp cut-off; inactive means mostly below about 14%; further: read at 38.3 µM for the half of the compounds with a filed dose; 0% is about no effect
SARS PLpro yeast = SARS-CoV PLP inhibition in yeast; S. cerevisiae expressing SARS-CoV PLpro, growth rescue; Potency, µM (top dose mostly 32.9 µM), without a hit: top-dose activity, positive = growth rescue, actives largely listed as activators; actives 0.19% (n = 330,000); AID 485353; calls by dose curve; further: potency means the concentration at half of the fitted maximal effect; 0% is about no effect; nearly all actives have a fitted effect of over 55% in size
AMA1-RON2 inh = AMA1-RON2 (P. falciparum) interaction inhibition; actives 0.2% (n = 360,000); AID 720542; Potency, µM (top dose mostly 58.2 µM), for inactives: at the highest dose activity change, negative = inhibition, hits mostly inhibitors; AlphaScreen AMA1-biotinylated RON2 peptide binding;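 further: potency means the concentration at half of the fitted maximal effect; 0% = vehicle wells and -100% = peptide control; nearly all actives have a fitted effect of over 45% in size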
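AMA1 (3D7) with his tag at 25 nM final met compounds first, then biotinylated RON2 peptide at 25 nM; detection used donor plus acceptor beads, 10 µg/mL apiece, read by AlphaScreen after 30 min at room temperature.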
Shiga toxin inh = blocks Shiga toxin action in Vero cells; Vero cells, Shiga toxin protein synthesis inhibition reporter; inhibition, % at 38.7 µM; actives 9.2% (n = 290,000); in the data active means inhibition mostly above about 28%, no sharp cut-off; inactive means mostly below about 43%; further: 0% is about no effect
An asterisk follows results filed as active; ? = inconclusive; . = no result shown; [ ] = another dose, or the depositor's remark. Unless noted, the call rests on the fitted dose curve; in most records, active means well fitted curve in the direction sought with a large enough effect; inconclusive means small, poorly fitted or top-dose-only effect, or another doubt; inactive means no such curve, though single readings can be large; an effect the other way counts as inactive or inconclusive.

SMILES | Pf growth 48h | Pf growth 96h | CHX counter | SARS PLpro yeast | AMA1-RON2 inh | Shiga toxin inh
CCN(CC(=O)NC1CCS(=O)(=O)C1)S(=O)(=O)c1ccccc1Cl (stereo unspecified) | 12.0% | 45.8% | -3.6 | -2.8% | -6.4% | -2.3
CN1c2ccccc2Oc2ccccc21 | 44.4% | 54.3% | -5.1 | -12.8% | 5.7% | -10.2
CC(C)(C)c1cc(C2=CSC3=NCCN23)cc(C(C)(C)C)c1O | ? | 4.65µM* | -4.4 | -2.5% | -6.6% | .
Nc1nc(N2CCN(c3ccccn3)CC2)nc2ccccc12 | . | ? | 42.8* | 0.3% | -0.4% | 89.4*
O=C(CSc1nnc(NC(=O)c2ccccc2F)s1)Nc1ccccc1F | 52.9% | 21.4% | 34.5* | 0.2% | -6.5% | 70.5*
COc1ccc(C(=O)OCCN2C(=O)c3ccccc3C2=O)cc1 | ? | 44.5% | 16.6 | 0.8% | 3.1% | 54.4*
Cc1ccc(C(=O)N2c3ccccc3Sc3ccccc32)cc1 | . | . | . | . | 0.0% | .
CCN1C(=O)[C@H]2[C@H]3CN=C(SCc4ccc(C)cc4)N3[C@@](Cc3ccccc3)(C(=O)OC)[C@H]2C1=O | . | . | . | 3.4% | -5.1% | .
Cc1cccc(C(=O)Nc2ccc(C(=O)c3ccncc3)cc2)c1 | . | . | . | . | -12.8% | .
CCOc1cc(CNCCO)c(Cl)cc1OCC(=O)NCCc1ccccc1 | ? | 9.2% | 1.1 | -2.3% | -14.9% | -12.5
COc1ccc(OC)c(Nc2ncnc3c2cnn3-c2cccc(C)c2)c1 | 8.4% | ? | 6.4 | -61.4% | -16.6% | 12.6
COC(=O)c1ccc(Cn2c(C)c(C(=O)NCc3cccs3)sc2=O)o1 | . | . | . | . | -1.8% | .
COc1ccc(NC(=O)c2ccc3ccccc3n2)cc1S(=O)(=O)N1CCCCC1 | 45.4% | -23.5% | 37.7* | 3.3% | 0.4% | 44.2
CCc1c(C)nc2ncnn2c1Nc1ccc(C(C)=O)cc1 | 63.3% | . | 45.9* | -4.8% | 6.4% | 108.8*
O=C(CN1CCCCC1)N1N=C(c2cccs2)CC1c1cccs1 (stereo unspecified) | -12.0% | ? | -0.8 | 0.3% | 0.2% | -4.1
COC(=O)c1c(-c2ccc(F)cc2)noc1N | 24.7% | 4.65µM* | 0.4 | -6.1% | 2.2% | -7.3
Cc1n[nH]c(C)c1CCc1nc2c3ccccc3nc(SCC(=O)Nc3ccccc3F)n2n1 | . | ? | -1.8 | -3.9% | -20.0% | -17.4
C#C[C@]1(O)CC[C@H]2[C@@H]3CCC4=Cc5nc6nc7ccccc7n6cc5C[C@]4(C)[C@H]3CC[C@@]21C | 3.7µM* | 5.22µM* | . | . | 30.9% | .
CCc1ccc(C(=O)NCc2cccs2)s1 | 73.4% | . | 36.6* | -5.5% | -4.2% | 89.2*
Cc1cc(-n2cnnn2)cc(C)c1S(=O)(=O)NCCOc1ccccc1 | -8.6% | -12.9% | -9.8 | 2.6% | -3.2% | 13.1
Cc1cc2[nH]c3c(c[n+](C)c4ccccc34)c2cc1C | 0.465µM* | ? | 5.9 | -3.1% | -8.1% | -10.4
COc1ccc([N+](=O)[O-])cc1NC(=O)c1cn(-c2ccc(C)c(C)c2)c(=O)c2ccccc12 | -7.6% | 11.7µM* | -1.4 | 13.2% | -2.7% | -2.4
O=C(c1cc2nc(-c3ccccc3)cc(C(F)(F)F)n2n1)N1CCN2CCCC2C1 (stereo unspecified) | ? | ? | -1.7 | -6.5% | 2.7% | 27.3
CCc1nnc(NC(=O)CSc2ccc(-c3ccccc3OC)nn2)s1 | -9.6% | 12.9% | 4.6 | 0.2% | 18.5% | 1.1
CCOC(=O)C/C(C)=N/NC(=O)C1CC1(c1ccccc1)c1ccccc1 (stereo unspecified) | -12.5% | ? | -2.3 | 11.8% | 65.6% | -12.0
CN1C(=O)OC(C)(C)C1=O | -9.3%[12.8 µM] | -22.0%[12.8 µM] | . | . | . | .
COCCN(Cc1cn(C)nc1-c1ccccc1F)C(C)C | 60.2% | 9.28µM* | -2.4 | -0.5% | 2.7% | -8.9
O=C(Nc1ccc2oc(-c3cccnc3)nc2c1)c1ccc2c(c1)OCCO2 | 8.28µM* | ? | 25.7 | 0.2% | -10.7% | 19.6
